Assay results reported in ChEMBL document CHEMBL4513216, “Probing the Open Global Health Chemical Diversity Library for Multistage-Active Starting Points for Next-Generation Antimalarials” (ACS Infect Dis, 2020).
Screen size: about 68,000 compounds; about 2,700 (4%) showed an effect of 50% or more. Only a selection was taken, and strong results are over-represented in it overall.

These compounds were tested on Plasmodium berghei (assay: Screen against P. berghei liver stage (PbLuc), transformed with Luciferase, at 2uM). Conditions: tested at 2 uM.
Type: functional, HepG2
`Cc1nn(C)c(C)c1C1SCC(=O)Nc2c1c(O)nn2C(C)C` (centres undefined) showed an INHIBITION of 4.89%. With `Cc1noc(C)c1CN(C)C(=O)c1ccc(C(N)=O)nc1` the INHIBITION was 17.31%. `COc1cccc(CC(=O)NC(C)c2nc3cccnc3n2C(C)C)c1` (centres undefined) showed an INHIBITION of 74.83%. `Cc1nnc(SCC(=O)N2CCc3[nH]nc(C4CCC4)c3C2)o1` showed an INHIBITION of 22.34%. `COC(=O)[C@H]1C[C@@H](O)CCN1S(=O)(=O)c1cc(C)c(Cl)cc1C` showed an INHIBITION of 26.51%. For `CC(C)CC(=O)N1CC(=O)N(Cc2ccco2)CC(O)C1` (centres undefined), the INHIBITION was -6.69%. For `CC(C)c1nc(C(=O)N2CCCC(N)CC2)cs1` (centres undefined), the INHIBITION was -66.05%. For `CCCc1ccc(CN2CCC3(CCC(=O)N(CCCOC)C3)CC2)o1`, the INHIBITION was -26.08%. With `O=C1O[C@@H]2CN(c3ccccn3)C[C@@H]2N1CCCc1ccc(F)cc1` the INHIBITION was 12.55%. `O=C(CSc1nnc[nH]1)NCc1sccc1Br` was tested, and the INHIBITION was 32.1%. Compound `O=C(O)c1cc2c(nc1N1CCOCC1)CCN(C1CCOC1)CC2` (centres undefined) has an INHIBITION of -51%. `CCOc1ccc(C(=O)N(Cc2cnn(C)c2)C(C)C)cc1OCC` showed an INHIBITION of 23.42%. Work on `O=C1COc2ccc(C(=O)NS(=O)(=O)c3ccccc3F)cc2N1` yielded an INHIBITION of 8.37%. In the case of `Cc1cc(C)nc(N2CCC(CNC(=O)c3ccccn3)CC2)n1`, the INHIBITION is reported as 27.39%. `CC(C)(Oc1ccc2c(c1)CCCC2=O)C(=O)NCc1ccco1` was tested, and the INHIBITION was 15.88%. `COc1ncccc1CNCc1c(C)nn(C)c1N(C)C` was tested, and the INHIBITION was 11.2%. Compound `COCCNc1nc2c(c(NCC3CCOC3)n1)CCNCC2` (centres undefined) has an INHIBITION of 58.53%. With `O=C(NCc1ccccc1Cn1cncn1)N1CCCC1` the INHIBITION was -9.49%. Compound `Cc1nn(C)c(N2CCOCC2)c1CNCC1CCN(C2CC2)C1` (centres undefined) has an INHIBITION of 59.03%. `CCC(C)NC(=O)c1cccc(CNCc2csc(C(C)C)n2)c1` (centres undefined) was tested, and the INHIBITION was -21.15%. For `O=C1CC(c2ccncc2)C2(CCN(CC3CC3)CC2)N1` (centres undefined), the INHIBITION was 22.2%. Work on `O=C(NC1CCC(O)CC1)c1cnc2c(cnn2C2CCCC2)c1` (centres undefined) yielded an INHIBITION of 38.49%. Work on `Cc1ccc([C@@H]2CN(C(=O)c3csc(C)n3)C[C@H]2NC(=O)C2CC2)cc1` yielded an INHIBITION of -67.56%. `Cc1noc(C)c1CS(=O)(=O)CC(=O)NCCc1cccs1` gave an INHIBITION of -49.96%. Work on `CN(C)c1ccc(C(=O)N2CCN(Cc3cscn3)CC2)cn1` yielded an INHIBITION of 19.18%. `O=C1CC(c2ccccc2F)c2c(n3ccsc3nc2=O)N1` (centres undefined) was tested, and the INHIBITION was 25.47%. `COc1ccc(CN2CCC(CO)(Cc3ccc(Cl)cc3)CC2)c(O)c1` gave an INHIBITION of 36.34%. `CC(C)(C)C(=O)NCCC(=O)NC(C)(C)c1ccc2c(c1)OCCO2` gave an INHIBITION of -93.39%. In the case of `Cc1ccoc1C(=O)N1C[C@@H]2[C@@H](C1)OCC(=O)N2Cc1cccnc1`, the INHIBITION is reported as -2.91%. With `O=C(c1ccc(Cl)s1)N1CCCn2nc(CN3CC[C@H](F)C3)cc2C1` the INHIBITION was -13.81%. In the case of `CC(C)C(=O)N1CCC2(CN(CC3CCCC3)C2)C1`, the INHIBITION is reported as 0.32%. Work on `CCCN1CCN(c2nc(N)nc3c2nc(C)n3C)CC1` yielded an INHIBITION of 9.85%. In the case of `CCCS(=O)(=O)N1CCC2(CCC(=O)N(Cc3ccccc3)C2)CC1`, the INHIBITION is reported as 57.91%. Compound `CN1CC[C@H]2OCC[C@@]2(C(=O)NCCc2ccccn2)C1` has an INHIBITION of 23.81%. Work on `O=C1NCCN1C1CCCN(Cc2coc(-c3ccc(F)cc3)n2)C1` (centres undefined) yielded an INHIBITION of 60.21%. `Cc1cc(NC(=O)C(C)Nc2cccc(COCc3ccco3)c2)no1` (centres undefined) showed an INHIBITION of 21.57%. In the case of `CN(C)Cc1cnc2n1CCN(C(=O)Cc1cccc(F)c1)CC2`, the INHIBITION is reported as 54.82%. Compound `COc1cc2c(cc1OC)CN(C(=O)NC(C)c1nncn1C)CC2` (centres undefined) has an INHIBITION of -23.92%. Work on `Cc1nc(C)n(CC2CCCN2Cc2ncc(C(C)(C)C)o2)n1` (centres undefined) yielded an INHIBITION of -39.72%. `COc1cccc(C(=O)N2CCC3(CCC(=O)N(C(C)C)C3)CC2)c1C` was tested, and the INHIBITION was 63.37%. Work on `c1cc2nccc(CC3CCCN(Cc4c[nH]cn4)CC3)c2cn1` (centres undefined) yielded an INHIBITION of -0.83%. Work on `CSCC[C@H](N)c1nnc(SCc2cc(C)ccc2C)o1` yielded an INHIBITION of 17.15%. For `CCc1cc(CNC(=O)N(C2CC2)C(C)c2ccco2)[nH]n1` (centres undefined), the INHIBITION was 61.42%. In the case of `CCNc1ncc(C(=O)NCCc2csc(CSC)n2)cn1`, the INHIBITION is reported as -45.11%. In the case of `O=c1c(Cc2ccccc2)c(O)ccn1CCc1ccccc1`, the INHIBITION is reported as 44.59%. In the case of `CN1CCN(C(=O)N2CCCC(c3nccn3CC3CCC3)C2)CC1` (centres undefined), the INHIBITION is reported as -18.71%. In the case of `Cc1ccc2[nH]c([C@H]3CCN(CC4CCCCC4)C3)nc2c1`, the INHIBITION is reported as 63.89%. `N#Cc1cccc(N2CCCC3(CN(C(=O)NC4CC4)CCO3)C2)c1` (centres undefined) showed an INHIBITION of 6.36%. For `Cc1nccn1C1CCCN(C(=O)c2ccc3c(c2)CCC3)C1` (centres undefined), the INHIBITION was -33.61%. For `Cc1ccc(CN(Cc2ccccn2)C(=O)CCC2CCCN(C)C2)s1` (centres undefined), the INHIBITION was 50.59%. Compound `Cc1cc(S(=O)(=O)N2CCC(N3CCC(O)C3)CC2)c(Cl)cc1Cl` (centres undefined) has an INHIBITION of 55.73%. With `CC(=O)Nc1cc(C(=O)N2CCOCC2c2ccc(C)o2)ccc1F` (centres undefined) the INHIBITION was 44.99%. `COCc1cc(N2C[C@@H](C)[C@](O)(C3CC3)C2)ncn1` was tested, and the INHIBITION was 8.09%. With `COc1cc2c(cc1-c1nc3c(cnn3C(C)C(C)C)[nH]1)OCO2` (centres undefined) the INHIBITION was 7.67%. `Cc1cc(C)c2c(N(C)CC3CCOC3)ncnc2n1` (centres undefined) gave an INHIBITION of 27.73%. With `Fc1cccc(N2CCCC3(CN(Cc4cccnc4)CCO3)C2)c1` (centres undefined) the INHIBITION was -18.59%. `CCC(=O)N1CCCC1C(=O)N1CCC(Cc2ccc(F)cc2)CC1` (centres undefined) gave an INHIBITION of 69.52%. For `CCOc1ccc(Oc2cc(N)ccn2)cc1`, the INHIBITION was 4%. `O=C1NC2(CCN(C(=O)c3ccccc3)CC2)CC1c1cccnc1` (centres undefined) gave an INHIBITION of -51.9%. `Nc1ncc(-c2ccc(C(F)(F)F)cc2)c(C2CCCNC2)n1` (centres undefined) showed an INHIBITION of -10.58%. Compound `Cn1ncc2c1CN(Cc1cccnc1)CC2COCC1CC1` (centres undefined) has an INHIBITION of -12.27%. With `O=C(c1cc(-c2ccc(O)cc2)n[nH]1)N1CCCC1c1cccnc1` (centres undefined) the INHIBITION was 35.01%. `COc1ccc(C2=CCN(C(=O)C3CCC3)CC2)cc1` was tested, and the INHIBITION was -17.31%. Compound `Cc1ccc(C2COCCN2C(=O)c2ccc(CN(C)C)cc2)o1` (centres undefined) has an INHIBITION of 27.84%. `CCC(=O)N1CCC(c2ncc3c(n2)CCNC3)CC1` gave an INHIBITION of 95.75%. Work on `CN1CCN(CCCNC(=O)CCc2nc3cc(Br)cnc3[nH]2)CC1` yielded an INHIBITION of 12.87%. Work on `CNc1cccc(C2CCCN(C(=O)c3cccnc3)C2)n1` (centres undefined) yielded an INHIBITION of -23.48%. For `O=C(NCCN1CCOC1=O)c1ccc2sccc2c1`, the INHIBITION was 61.27%. `CCCn1ncc(C(=O)NC(C)c2c(C)nn(CC)c2C)c1C` (centres undefined) gave an INHIBITION of -21.14%.
